# Test results published in publication PMC7862700, “An all-to-all approach to the identification of sequence-specific readers for epigenetic DNA modifications on cytosine”.
# Tests used:
# Assay in all cases: DAPPL (digital affinity profiling via proximity ligation, sequencing); 10 mM Tris-HCl pH 7.5, 50 mM NaCl, 1 mM DTT, 4% glycerol, room temperature, 30 min; GST-TFs on glutathione beads, 16-mer random dsDNA library, 0.1% formaldehyde crosslink after washing; high values mean tight binding
# FLI1 = molecular target: T1, FLI1 (Homo sapiens, UniProt Q01543 1-452); conditions: protein: recombinant; tags: N-terminal GST; dsDNA, one strand shown
# T1 sequence: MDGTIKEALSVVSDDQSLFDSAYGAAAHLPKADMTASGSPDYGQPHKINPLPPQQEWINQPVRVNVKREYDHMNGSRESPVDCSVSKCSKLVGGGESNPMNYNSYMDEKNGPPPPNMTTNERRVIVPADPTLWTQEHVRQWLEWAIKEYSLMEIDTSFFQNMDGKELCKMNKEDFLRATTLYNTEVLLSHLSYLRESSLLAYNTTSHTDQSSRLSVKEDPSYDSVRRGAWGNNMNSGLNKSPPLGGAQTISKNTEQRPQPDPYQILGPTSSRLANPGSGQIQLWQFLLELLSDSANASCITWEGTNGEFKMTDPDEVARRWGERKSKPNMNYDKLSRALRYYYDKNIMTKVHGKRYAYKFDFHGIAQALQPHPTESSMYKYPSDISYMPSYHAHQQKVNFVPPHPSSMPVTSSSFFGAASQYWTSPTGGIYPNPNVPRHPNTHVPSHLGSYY
# How it was run: (§1)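 Pools were built from human transcription factors expressed in yeast as GST fusions, captured on glutathione beads and DNA-barcoded, along with a tag-only sample. Incubation with 200 nmole of a 16-mer random double-stranded DNA library lasted 30 min at room temperature in Tris/NaCl/DTT/glycerol buffer, and was followed by washing, 0.1% formaldehyde crosslinking, proximity ligation, PCR amplification and Illumina NextSeq500 sequencing. Binding signal is the quotient of each hexamer's read frequency for a factor and its frequency for the tag-only sample.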
# ELK1 = molecular target: T2, ELK1 (Homo sapiens, UniProt P19419 1-428); conditions: protein: recombinant; tags: N-terminal GST; dsDNA, one strand shown
# T2 sequence: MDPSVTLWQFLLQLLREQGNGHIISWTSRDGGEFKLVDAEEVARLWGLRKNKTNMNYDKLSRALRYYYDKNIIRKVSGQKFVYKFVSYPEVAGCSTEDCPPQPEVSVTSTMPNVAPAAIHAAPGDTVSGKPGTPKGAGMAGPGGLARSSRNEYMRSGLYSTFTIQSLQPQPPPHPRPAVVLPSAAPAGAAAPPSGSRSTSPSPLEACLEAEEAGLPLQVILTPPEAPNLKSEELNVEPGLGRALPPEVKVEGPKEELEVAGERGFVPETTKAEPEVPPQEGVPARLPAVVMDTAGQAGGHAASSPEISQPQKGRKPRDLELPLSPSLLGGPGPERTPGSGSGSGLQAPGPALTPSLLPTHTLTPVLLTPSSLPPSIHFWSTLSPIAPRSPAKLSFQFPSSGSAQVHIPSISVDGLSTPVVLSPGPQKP
# How it was run: as §1
# GABPA = molecular target: T3, GABPA (Homo sapiens, UniProt Q06546 1-454); conditions: protein: recombinant; tags: N-terminal GST; dsDNA, one strand shown
# T3 sequence: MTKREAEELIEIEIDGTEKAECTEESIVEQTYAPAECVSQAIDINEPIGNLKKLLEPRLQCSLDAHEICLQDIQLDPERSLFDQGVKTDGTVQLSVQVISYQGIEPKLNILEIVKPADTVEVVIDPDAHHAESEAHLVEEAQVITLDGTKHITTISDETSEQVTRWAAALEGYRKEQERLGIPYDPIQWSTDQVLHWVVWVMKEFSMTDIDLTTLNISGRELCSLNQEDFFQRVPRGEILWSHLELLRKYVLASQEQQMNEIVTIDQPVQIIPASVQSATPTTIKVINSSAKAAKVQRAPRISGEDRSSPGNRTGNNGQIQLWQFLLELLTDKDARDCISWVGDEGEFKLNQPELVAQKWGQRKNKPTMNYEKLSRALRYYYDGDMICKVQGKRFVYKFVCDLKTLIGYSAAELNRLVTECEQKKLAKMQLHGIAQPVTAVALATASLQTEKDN
# How it was run: as §1
# ERG = molecular target: T4, ERG (Homo sapiens, UniProt P11308 1-479); conditions: protein: recombinant; tags: N-terminal GST; dsDNA, one strand shown
# T4 sequence: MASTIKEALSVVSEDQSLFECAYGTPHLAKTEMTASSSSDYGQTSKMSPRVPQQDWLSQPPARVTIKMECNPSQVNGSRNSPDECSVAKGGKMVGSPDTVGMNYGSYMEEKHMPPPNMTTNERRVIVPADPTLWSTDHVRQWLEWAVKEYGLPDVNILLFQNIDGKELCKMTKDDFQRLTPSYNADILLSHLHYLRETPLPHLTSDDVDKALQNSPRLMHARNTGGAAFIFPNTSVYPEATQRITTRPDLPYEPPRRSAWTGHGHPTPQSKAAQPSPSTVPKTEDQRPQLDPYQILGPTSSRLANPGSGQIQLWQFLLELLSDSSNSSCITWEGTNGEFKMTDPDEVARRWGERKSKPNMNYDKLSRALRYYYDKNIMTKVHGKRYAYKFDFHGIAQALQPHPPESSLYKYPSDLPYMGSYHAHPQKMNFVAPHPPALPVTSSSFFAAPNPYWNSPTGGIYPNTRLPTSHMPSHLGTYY
# How it was run: as §1
# ELF1 = ELF1 (Homo sapiens, UniProt P32519 1-619); conditions: protein: recombinant; tags: N-terminal GST; dsDNA, one strand shown
# Chain of ELF1 (P32519 whole entry): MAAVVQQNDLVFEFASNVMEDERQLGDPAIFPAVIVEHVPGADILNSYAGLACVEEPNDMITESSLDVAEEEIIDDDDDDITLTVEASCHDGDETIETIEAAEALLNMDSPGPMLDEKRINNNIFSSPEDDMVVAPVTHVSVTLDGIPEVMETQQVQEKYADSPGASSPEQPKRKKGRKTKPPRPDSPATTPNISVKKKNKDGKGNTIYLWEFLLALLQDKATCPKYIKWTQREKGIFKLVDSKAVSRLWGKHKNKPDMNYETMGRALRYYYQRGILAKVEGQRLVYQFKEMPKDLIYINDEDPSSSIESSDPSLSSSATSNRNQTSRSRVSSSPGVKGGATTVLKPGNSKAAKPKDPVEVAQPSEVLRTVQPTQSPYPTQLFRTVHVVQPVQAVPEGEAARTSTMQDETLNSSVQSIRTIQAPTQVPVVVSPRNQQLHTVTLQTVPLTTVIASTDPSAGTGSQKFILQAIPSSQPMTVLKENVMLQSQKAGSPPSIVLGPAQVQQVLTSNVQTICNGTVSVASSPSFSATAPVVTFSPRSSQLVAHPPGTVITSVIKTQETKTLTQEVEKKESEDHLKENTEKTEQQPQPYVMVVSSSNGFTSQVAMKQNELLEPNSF
# How it was run: as §1
# EHF = molecular target: T5, EHF (Homo sapiens, UniProt Q9NZC4 1-300); conditions: protein: recombinant; tags: N-terminal GST; dsDNA, one strand shown
# T5 sequence: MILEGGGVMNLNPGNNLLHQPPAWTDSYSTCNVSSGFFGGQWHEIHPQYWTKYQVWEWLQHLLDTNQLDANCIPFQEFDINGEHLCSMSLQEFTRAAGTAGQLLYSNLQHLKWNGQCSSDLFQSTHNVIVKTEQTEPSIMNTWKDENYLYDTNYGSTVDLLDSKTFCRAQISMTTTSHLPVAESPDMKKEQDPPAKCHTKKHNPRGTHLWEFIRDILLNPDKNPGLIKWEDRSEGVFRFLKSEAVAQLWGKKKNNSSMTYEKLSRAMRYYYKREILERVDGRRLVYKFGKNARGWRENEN
# How it was run: as §1
# SPI1 = SPI1 (Homo sapiens, UniProt P17947 1-270); conditions: protein: recombinant; tags: N-terminal GST; dsDNA, one strand shown
# How it was run: as §1
# SPIB = SPIB (Homo sapiens, UniProt Q01892 1-262); conditions: protein: recombinant; tags: N-terminal GST; dsDNA, one strand shown
# Chain of SPIB (Q01892 whole entry): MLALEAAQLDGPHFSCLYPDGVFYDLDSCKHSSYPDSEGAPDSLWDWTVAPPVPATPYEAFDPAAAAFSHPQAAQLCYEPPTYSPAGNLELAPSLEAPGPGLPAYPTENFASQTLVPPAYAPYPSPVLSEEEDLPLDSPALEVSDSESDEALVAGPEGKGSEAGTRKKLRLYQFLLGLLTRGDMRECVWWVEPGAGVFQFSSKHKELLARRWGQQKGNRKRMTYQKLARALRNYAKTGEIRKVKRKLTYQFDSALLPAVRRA
# How it was run: as §1
# ELK3 = molecular target: T6, ELK3 (Homo sapiens, UniProt P41970 1-407); conditions: protein: recombinant; tags: N-terminal GST; dsDNA, one strand shown
# T6 sequence: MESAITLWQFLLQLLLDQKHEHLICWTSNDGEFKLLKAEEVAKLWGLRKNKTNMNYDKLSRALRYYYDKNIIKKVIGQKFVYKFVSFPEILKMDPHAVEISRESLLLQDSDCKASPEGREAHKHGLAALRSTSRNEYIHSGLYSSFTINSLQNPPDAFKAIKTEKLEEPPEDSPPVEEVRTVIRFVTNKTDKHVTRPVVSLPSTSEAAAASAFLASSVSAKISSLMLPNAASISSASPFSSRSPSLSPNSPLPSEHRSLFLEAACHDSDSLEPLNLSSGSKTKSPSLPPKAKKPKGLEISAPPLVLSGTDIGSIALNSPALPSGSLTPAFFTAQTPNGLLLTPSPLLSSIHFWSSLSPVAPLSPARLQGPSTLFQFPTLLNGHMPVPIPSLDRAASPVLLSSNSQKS
# How it was run: as §1
# FEV = molecular target: T7, FEV (Homo sapiens, UniProt Q99581 1-238); conditions: protein: recombinant; tags: N-terminal GST; dsDNA, one strand shown
# T7 sequence: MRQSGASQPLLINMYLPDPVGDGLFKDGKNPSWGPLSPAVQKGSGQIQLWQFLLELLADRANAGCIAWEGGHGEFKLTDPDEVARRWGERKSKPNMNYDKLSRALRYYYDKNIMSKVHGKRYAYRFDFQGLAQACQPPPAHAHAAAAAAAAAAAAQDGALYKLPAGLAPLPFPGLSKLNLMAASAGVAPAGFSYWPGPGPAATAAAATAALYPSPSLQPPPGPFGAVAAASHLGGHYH
# How it was run: as §1
# ETV5 = ETV5 (Homo sapiens, UniProt P41161 1-510); conditions: protein: recombinant; tags: N-terminal GST; dsDNA, one strand shown
# Chain of ETV5 (P41161 whole entry): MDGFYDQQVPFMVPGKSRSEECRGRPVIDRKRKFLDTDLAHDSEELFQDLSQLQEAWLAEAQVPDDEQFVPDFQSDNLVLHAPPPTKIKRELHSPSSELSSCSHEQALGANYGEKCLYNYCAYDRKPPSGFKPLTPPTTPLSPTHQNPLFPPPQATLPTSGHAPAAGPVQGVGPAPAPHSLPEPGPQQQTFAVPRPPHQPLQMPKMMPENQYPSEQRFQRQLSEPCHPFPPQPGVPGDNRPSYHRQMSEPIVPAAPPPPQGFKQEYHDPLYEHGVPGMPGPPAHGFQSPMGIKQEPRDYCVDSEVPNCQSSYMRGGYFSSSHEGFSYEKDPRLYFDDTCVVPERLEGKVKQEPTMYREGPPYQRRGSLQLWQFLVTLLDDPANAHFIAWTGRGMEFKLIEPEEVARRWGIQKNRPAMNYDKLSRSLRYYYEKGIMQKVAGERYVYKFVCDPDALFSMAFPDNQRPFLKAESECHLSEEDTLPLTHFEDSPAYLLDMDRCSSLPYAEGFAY
# How it was run: as §1
# HSF1 = HSF1 (Homo sapiens, UniProt Q00613 1-529); conditions: protein: recombinant; tags: N-terminal GST; chain copies: 3; dsDNA, one strand shown
# Chain of HSF1 (Q00613 whole entry): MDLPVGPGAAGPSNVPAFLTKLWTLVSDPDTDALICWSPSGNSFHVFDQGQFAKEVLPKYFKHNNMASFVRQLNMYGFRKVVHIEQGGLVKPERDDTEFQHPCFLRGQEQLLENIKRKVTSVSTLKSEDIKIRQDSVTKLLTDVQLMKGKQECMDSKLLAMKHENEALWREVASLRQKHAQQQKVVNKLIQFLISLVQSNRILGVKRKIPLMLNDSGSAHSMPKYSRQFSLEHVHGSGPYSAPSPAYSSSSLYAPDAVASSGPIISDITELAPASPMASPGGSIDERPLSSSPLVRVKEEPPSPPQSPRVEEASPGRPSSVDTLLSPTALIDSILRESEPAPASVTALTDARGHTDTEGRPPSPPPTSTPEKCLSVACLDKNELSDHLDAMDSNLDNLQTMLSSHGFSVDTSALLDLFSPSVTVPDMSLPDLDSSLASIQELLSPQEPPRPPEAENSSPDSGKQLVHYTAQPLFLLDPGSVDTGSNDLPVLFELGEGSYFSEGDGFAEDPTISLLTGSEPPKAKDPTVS
# How it was run: as §1
# SPIC = molecular target: T8, SPIC (Homo sapiens, UniProt Q8N5J4 1-248); conditions: protein: recombinant; tags: N-terminal GST; dsDNA, one strand shown
# T8 sequence: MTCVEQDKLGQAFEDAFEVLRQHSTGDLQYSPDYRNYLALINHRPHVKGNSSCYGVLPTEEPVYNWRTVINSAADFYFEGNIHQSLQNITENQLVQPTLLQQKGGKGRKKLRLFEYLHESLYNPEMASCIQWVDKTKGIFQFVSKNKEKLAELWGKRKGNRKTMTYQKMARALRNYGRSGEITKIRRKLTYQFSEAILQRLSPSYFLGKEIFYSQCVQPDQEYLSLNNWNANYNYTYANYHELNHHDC
# How it was run: as §1
# ELF4 = ELF4 (Homo sapiens, UniProt Q99607 1-663); conditions: protein: recombinant; tags: N-terminal GST; dsDNA, one strand shown
# Chain of ELF4 (Q99607 whole entry): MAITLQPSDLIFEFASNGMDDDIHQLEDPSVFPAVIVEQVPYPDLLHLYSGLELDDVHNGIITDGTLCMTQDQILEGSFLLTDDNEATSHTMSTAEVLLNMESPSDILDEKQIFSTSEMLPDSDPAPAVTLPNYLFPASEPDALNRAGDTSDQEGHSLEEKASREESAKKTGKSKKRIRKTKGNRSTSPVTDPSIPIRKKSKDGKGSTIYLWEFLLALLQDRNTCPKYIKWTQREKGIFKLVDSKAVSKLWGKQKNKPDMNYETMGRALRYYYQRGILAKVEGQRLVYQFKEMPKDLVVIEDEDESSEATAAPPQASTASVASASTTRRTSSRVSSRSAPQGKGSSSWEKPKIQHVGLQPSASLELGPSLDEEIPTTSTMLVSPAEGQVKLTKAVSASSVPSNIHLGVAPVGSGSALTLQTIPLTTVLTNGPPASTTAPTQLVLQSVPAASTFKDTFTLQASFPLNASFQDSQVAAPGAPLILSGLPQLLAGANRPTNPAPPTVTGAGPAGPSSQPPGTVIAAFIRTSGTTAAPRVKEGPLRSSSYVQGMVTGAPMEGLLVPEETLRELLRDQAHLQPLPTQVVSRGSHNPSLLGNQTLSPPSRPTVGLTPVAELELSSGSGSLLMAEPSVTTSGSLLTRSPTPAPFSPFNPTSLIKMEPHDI
# How it was run: as §1
# ELK4 = molecular target: T9, ELK4 (Homo sapiens, UniProt P28324-2 1-405); conditions: protein: recombinant; tags: N-terminal GST; dsDNA, one strand shown
# T9 sequence: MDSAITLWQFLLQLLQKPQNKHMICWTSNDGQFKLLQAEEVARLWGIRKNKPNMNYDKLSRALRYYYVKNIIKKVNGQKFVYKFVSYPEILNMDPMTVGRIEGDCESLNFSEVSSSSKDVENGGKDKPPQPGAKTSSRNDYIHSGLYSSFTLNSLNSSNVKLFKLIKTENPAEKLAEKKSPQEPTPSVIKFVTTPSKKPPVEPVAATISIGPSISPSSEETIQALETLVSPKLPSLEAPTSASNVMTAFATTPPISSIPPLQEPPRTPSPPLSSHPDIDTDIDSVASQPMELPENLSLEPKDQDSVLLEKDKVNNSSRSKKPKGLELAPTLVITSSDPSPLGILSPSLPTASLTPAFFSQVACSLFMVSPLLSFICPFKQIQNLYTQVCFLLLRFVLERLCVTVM
# How it was run: as §1
# ETV2 = molecular target: T10, ETV2 (Homo sapiens, UniProt O00321 1-342); conditions: protein: recombinant; tags: N-terminal GST; dsDNA, one strand shown
# T10 sequence: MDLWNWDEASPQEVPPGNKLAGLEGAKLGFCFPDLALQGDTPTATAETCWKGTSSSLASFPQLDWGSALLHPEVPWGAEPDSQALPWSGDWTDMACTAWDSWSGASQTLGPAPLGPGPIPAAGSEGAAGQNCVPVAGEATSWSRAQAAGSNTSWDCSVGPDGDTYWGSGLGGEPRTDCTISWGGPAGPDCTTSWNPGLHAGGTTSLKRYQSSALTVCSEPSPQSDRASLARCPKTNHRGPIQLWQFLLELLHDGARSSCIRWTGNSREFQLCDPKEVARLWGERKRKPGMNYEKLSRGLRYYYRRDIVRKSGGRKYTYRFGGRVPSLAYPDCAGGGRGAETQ
# How it was run: as §1
# ELF3 = molecular target: T11, ELF3 (Homo sapiens, UniProt P78545 1-371); conditions: protein: recombinant; tags: N-terminal GST; dsDNA, one strand shown
# T11 sequence: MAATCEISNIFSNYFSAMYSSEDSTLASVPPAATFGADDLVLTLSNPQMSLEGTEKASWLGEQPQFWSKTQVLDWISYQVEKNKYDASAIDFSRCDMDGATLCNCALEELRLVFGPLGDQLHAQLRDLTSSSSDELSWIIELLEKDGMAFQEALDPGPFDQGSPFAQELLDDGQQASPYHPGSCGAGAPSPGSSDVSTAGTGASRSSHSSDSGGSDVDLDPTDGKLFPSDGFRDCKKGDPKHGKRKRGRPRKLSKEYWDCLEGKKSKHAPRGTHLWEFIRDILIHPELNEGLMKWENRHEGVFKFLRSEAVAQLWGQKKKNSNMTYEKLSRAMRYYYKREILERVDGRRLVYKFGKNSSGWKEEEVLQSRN
# How it was run: as §1
# CRX = CRX (Homo sapiens, UniProt O43186 1-299); conditions: protein: recombinant; tags: N-terminal GST; dsDNA, one strand shown
# Chain of CRX (O43186 whole entry): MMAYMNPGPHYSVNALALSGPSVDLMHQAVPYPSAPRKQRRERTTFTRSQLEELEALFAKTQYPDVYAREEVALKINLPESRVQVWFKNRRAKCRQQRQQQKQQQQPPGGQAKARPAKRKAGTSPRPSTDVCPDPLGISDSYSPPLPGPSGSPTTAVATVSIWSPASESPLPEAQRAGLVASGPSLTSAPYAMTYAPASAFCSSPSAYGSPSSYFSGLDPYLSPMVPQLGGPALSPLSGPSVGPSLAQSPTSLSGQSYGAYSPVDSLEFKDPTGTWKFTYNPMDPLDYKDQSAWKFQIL
# How it was run: as §1
# ETV1 = ETV1 (Homo sapiens, UniProt P50549 1-477); conditions: protein: recombinant; tags: N-terminal GST; dsDNA, one strand shown
# Chain of ETV1 (P50549 whole entry): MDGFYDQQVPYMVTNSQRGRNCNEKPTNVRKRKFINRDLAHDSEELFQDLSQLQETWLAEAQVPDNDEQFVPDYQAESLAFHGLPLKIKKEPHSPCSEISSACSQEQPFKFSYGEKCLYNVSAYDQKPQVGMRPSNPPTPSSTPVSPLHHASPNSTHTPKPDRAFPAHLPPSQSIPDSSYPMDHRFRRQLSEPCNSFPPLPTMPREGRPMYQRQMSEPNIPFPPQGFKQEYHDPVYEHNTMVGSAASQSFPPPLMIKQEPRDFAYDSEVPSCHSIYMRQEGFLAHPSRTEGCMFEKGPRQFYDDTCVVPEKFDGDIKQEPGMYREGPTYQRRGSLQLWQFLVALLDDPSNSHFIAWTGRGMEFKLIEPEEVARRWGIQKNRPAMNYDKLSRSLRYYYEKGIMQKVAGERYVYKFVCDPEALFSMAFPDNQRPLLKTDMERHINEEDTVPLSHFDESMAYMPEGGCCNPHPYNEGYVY
# How it was run: as §1
sequence,measurement,setting,value
CTCACT,binding signal,FLI1,"1.61 fold enrichment (6-mer frequency, TF over GST control)"
same,binding signal,ELK1,"1.76 fold enrichment (6-mer frequency, TF over GST control)"
same,binding signal,GABPA,"1.59 fold enrichment (6-mer frequency, TF over GST control)"
same,binding signal,ERG,"1.57 fold enrichment (6-mer frequency, TF over GST control)"
same,binding signal,ELF1,"1.49 fold enrichment (6-mer frequency, TF over GST control)"
same,binding signal,EHF,"1.56 fold enrichment (6-mer frequency, TF over GST control)"
same,binding signal,SPI1,"1.68 fold enrichment (6-mer frequency, TF over GST control)"
same,binding signal,SPIB,"1.66 fold enrichment (6-mer frequency, TF over GST control)"
same,binding signal,ELK3,"1.5 fold enrichment (6-mer frequency, TF over GST control)"
same,binding signal,FEV,"1.63 fold enrichment (6-mer frequency, TF over GST control)"
same,binding signal,ETV5,"1.4 fold enrichment (6-mer frequency, TF over GST control)"
same,binding signal,HSF1,"1.36 fold enrichment (6-mer frequency, TF over GST control)"
same,binding signal,SPIC,"1.57 fold enrichment (6-mer frequency, TF over GST control)"
same,binding signal,ELF4,"1.53 fold enrichment (6-mer frequency, TF over GST control)"
same,binding signal,ELK4,"1.38 fold enrichment (6-mer frequency, TF over GST control)"
same,binding signal,ETV2,"1.51 fold enrichment (6-mer frequency, TF over GST control)"
same,binding signal,ELF3,"1.63 fold enrichment (6-mer frequency, TF over GST control)"
same,binding signal,CRX,"1.27 fold enrichment (6-mer frequency, TF over GST control)"
same,binding signal,ETV1,"1.49 fold enrichment (6-mer frequency, TF over GST control)"
